# Assay results: the supplement of paper PMC8728848
# About 410 targets per protein were measured; listed, in parts, are those with the strongest signals and a random draw of the rest.
# B1: Awp3 (Candida glabrata), B4UN32 (protein)
# chain: MISFVTLLAILGLLSISWADQTVRSVAGDQRVTDPVIVGDNSILDYYGGSNYDFSNNFEIGRGTLYIGKESYFSSFQSAPTDVPNSFHLLIKNTNNLQNNGQFIIENIKRHANQCSNSSIQVFPINFQNDGEFEIISGGVEGRCCLPTSVIAPQNFLNNGKFYYKVLTDTGSIYSGSCMQNVDIGASTTTTVNNNLWEFTGSINAQINGAVSGAAQINLDGSNMFVNANTFSGQVVNLINGGSFLQTSDPLSNIVVINGLGTSDTGVTSIAVKGKGKSFTYNPSSGIVKLTTVEGKTYAYQIGCGYNTKKFITNNDSGASYESADNFFVLTYSEPYSPQTCQLENSSIFSSNFISTSTSSSSSSSSASSLPSSMSSSLPSSLSSSLSSSLSSSMSSSMSSLFIIPPPYTTTRSSGSSIIDTEIVSFYSTTDSPGHTITGTTTTTLYGPHTHSSVSTPSSSSESSTTSNSSIESSSLPHTSVSSTPESSITPSSNTISSSPTSDFSSVQSSSIMESSSVVASSSVINSSSIVDSSSSSASSLPSSMSSSLSSSMSSSLPSSMSSSLSSSLSSSLSSSMSSSMSSLFIIPPPYTTTRSSGSSIIDTEIVSFYSTTDSPGHTITGTTTTTLYGPHTHSSVSTPSSSSESSTTSNSSIESSSLPHTSVSSTPESSITPSSNTISSSPTSDFSSVQSSSIMESSSVVASSSVINSSSIVDSSSSSASSLPSSMPSSLPSSMSSSLSSSMSSSLSSSLSSSLSSSMSSSMSSLFIIPPPYTTTRSSGSSIIDTEIVSFYSTTDSPGHTITGTTTTTLYGPHTHSSVSTPSSSSESSTTSNSSIESSSLPHTSVSSTPESSITPSSNTISSSPTSDFSSVQSSSIMESSSVVASSSATQSSSVINSSSIVDSSSSSASSLPSSMPSSLPSSLSSSLSSSLSSSMSSSMSSLFIIPPPYTTTRSSGSSIIDTEIVSFYSTTDSPGHTITGTTTTTLYESSIYSSSSSTIQESELSNTSRTTMTSNSSVSISSTSSRSSFSNTKSSTIVISQSASLPDSKTDIILSTSSNIGYSSRSLLSDLGTSISDSDIHHSVLHSTESYSSNESGTNPFTSIASLSNFIPESSSHTSTALGSENSVISSDILTTMSHPVATNSGDKPTTPKRSEQVSTTMTSSGPTPDTSSFDTDGMSAYSRPEFTTNSLEVNKSSTSQLGNNKQTFSNLQLESTRPHSENEVDNNTRLLQSIQQSSTYGTNNVNPLSPTGSISIPLTEDGQGDNNNWNSPATNDLCTQISFNLTATTITVTDRITITDSIHDISSEVITSYIYQTIVDQKTVTQTVDGKSLANKMSSIPKPSSRSLIQPQPPVAIELQEGAASTSRVSLVSLFISIILVLL
# What was measured:
# Assay in all cases: glycan array binding signal (z-score within array); higher = stronger binding
# Conditions in all cases: glycan notation: IUPAC condensed, linker removed
# [1] = biological target: GalNAc(b1-3)Gal(a1-4)Gal(b1-4)GlcNAc
# In short: (§1)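 Glycan array data came from 3228 arrays in the Consortium for Functional Glycomics database, and only arrays with an available protein sequence were kept. Glycan names were put into IUPAC-condensed notation, and columns mapping to the same glycan were averaged. The binding signal is a within-array Z-score, averaged across arrays of one protein sequence run at different concentrations or buffers and across linkers. A negative Z-score can be read as non-binding.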
# [2] = biological target: GalNAc3S(b1-4)GlcNAc
# In short: as §1
# [3] = biological target: GlcNAc(a1-4)Gal(b1-4)GlcNAc(b1-3)Gal(b1-4)Glc
# In short: as §1
# [4] = biological target: GlcNAc(a1-6)Gal(b1-4)GlcNAc
# In short: as §1
# [5] = biological target: GlcNAc(b1-2)[GlcNAc(b1-4)]Man(a1-3)[GlcNAc(b1-4)][GlcNAc(b1-2)[GlcNAc(b1-6)]Man(a1-6)]Man(b1-4)GlcNAc(b1-4)GlcNAc
# In short: as §1
# [6] = biological target: GlcNAc(b1-3)Gal(b1-4)GlcNAc(b1-2)Man(a1-3)[GlcNAc(b1-3)Gal(b1-4)GlcNAc(b1-2)Man(a1-6)]Man(b1-4)GlcNAc(b1-4)[Fuc(a1-6)]GlcNAc
# In short: as §1
# [7] = biological target: GlcNAc(b1-3)Gal(b1-4)GlcNAc(b1-3)Gal(b1-4)GlcNAc(b1-3)GalNAc
# In short: as §1
# [8] = biological target: Man(a1-6)Man
# In short: as §1
# [9] = biological target: Man(b1-4)GlcNAc
# In short: as §1
# [10] = biological target: Neu5Ac(a2-3)Gal
# In short: as §1
# [11] = biological target: Neu5Ac(a2-3)Gal(b1-3)GalNAc(b1-4)[Neu5Ac(a2-3)]Gal(b1-4)Glc
# In short: as §1
# [12] = biological target: Neu5Ac(a2-3)Gal(b1-3)GalNAc(b1-4)[Neu5Ac(a2-8)Neu5Ac(a2-3)]Gal(b1-4)Glc
# In short: as §1
# [13] = biological target: Neu5Ac(a2-3)Gal(b1-3)GlcNAc(b1-2)Man(a1-3)[Neu5Ac(a2-3)Gal(b1-3)GlcNAc(b1-2)Man(a1-6)]Man(b1-4)GlcNAc(b1-4)GlcNAc
# In short: as §1
# [14] = biological target: Neu5Ac(a2-3)Gal(b1-4)GlcNAc(b1-6)[Neu5Ac(a2-3)Gal(b1-3)]GalNAc
# In short: as §1
# [15] = biological target: Neu5Ac(a2-3)[Neu5Ac(a2-6)]GalNAc
# In short: as §1
# [16] = biological target: Neu5Ac(a2-6)Gal(b1-4)GlcNAc(b1-2)Man
# In short: as §1
# [17] = biological target: Neu5Ac(a2-6)Gal(b1-4)GlcNAc(b1-2)Man(a1-6)[Man(a1-3)]Man(b1-4)GlcNAc(b1-4)GlcNAc
# In short: as §1
# [18] = biological target: Neu5Ac(a2-6)Gal(b1-4)GlcNAc(b1-3)Gal(b1-4)GlcNAc(b1-2)Man(a1-3)[Neu5Ac(a2-6)Gal(b1-4)GlcNAc(b1-3)Gal(b1-4)GlcNAc(b1-2)Man(a1-6)]GalNAc
# In short: as §1
# [19] = biological target: Neu5Ac(a2-6)GlcNAc(b1-4)GlcNAc
# In short: as §1
# [20] = biological target: Neu5Ac(a2-6)GlcNAc(b1-4)GlcNAc(b1-4)GlcNAc
# In short: as §1
# [21] = biological target: Neu5Ac(a2-8)Neu5Ac(a2-3)Gal(b1-4)GlcNAc
# In short: as §1
# [22] = biological target: Neu5Ac(a2-8)Neu5Ac(a2-8)Neu5Ac(a2-8)Neu5Ac(a2-3)[GalNAc(b1-4)]Gal(b1-4)Glc
# In short: as §1
# [23] = biological target: Neu5Ac9Ac(a2-3)Gal(b1-4)GlcNAc
# In short: as §1
# [24] = biological target: Neu5Gc(a2-6)GalNAc
# In short: as §1
# [25] = biological target: Neu5Gc(a2-8)Neu5Gc(a2-3)Gal(b1-4)GlcNAc
# In short: as §1
binder,measurement,setting,value
B1,glycan array binding signal (z-score),[1],0.048
same,glycan array binding signal (z-score),[2],3.17
same,glycan array binding signal (z-score),[3],-0.466
same,glycan array binding signal (z-score),[4],-0.59
same,glycan array binding signal (z-score),[5],-1.54
same,glycan array binding signal (z-score),[6],2.04
same,glycan array binding signal (z-score),[7],0.914
same,glycan array binding signal (z-score),[8],0.889
same,glycan array binding signal (z-score),[9],0.34
same,glycan array binding signal (z-score),[10],-1.36
same,glycan array binding signal (z-score),[11],-0.398
same,glycan array binding signal (z-score),[12],-0.714
same,glycan array binding signal (z-score),[13],0.813
same,glycan array binding signal (z-score),[14],-2.35
same,glycan array binding signal (z-score),[15],-0.108
same,glycan array binding signal (z-score),[16],-0.199
same,glycan array binding signal (z-score),[17],0.591
same,glycan array binding signal (z-score),[18],3.08
same,glycan array binding signal (z-score),[19],2.86
same,glycan array binding signal (z-score),[20],2.42
same,glycan array binding signal (z-score),[21],-1.76
same,glycan array binding signal (z-score),[22],1.87
same,glycan array binding signal (z-score),[23],-0.226
same,glycan array binding signal (z-score),[24],-0.186
same,glycan array binding signal (z-score),[25],0.721
